Experimental data as given in PubChem BioAssay (NCATS).
Inconclusive results are not listed. Active and inactive are the calls of the source. Unless noted, the call rests on the fitted dose curve; in most records, active means well fitted curve in the direction sought with a large enough effect; inconclusive means small, poorly fitted or top-dose-only effect, or another doubt; inactive means no such curve, though single readings can be large; an effect the other way counts as inactive or inconclusive. Residues, ends and D or L forms follow the SMILES beside them.

Assays:
[1] = Confirmatory qHTS for small molecule stabilizers of the endoplasmic reticulum resident proteome: Secreted ER Calcium Modulated Protein (SERCaMP) assay (AID 1508628); further: nearly all actives have a fitted effect of over 40% in size; further: potency means the concentration at half of the fitted maximal effect
How it was run: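 GLuc-SERCaMP-expressing SH-SY5Y cells, pretreated 16 h with compound, are challenged with thapsigargin to empty ER calcium stores; after 4 h, coelenterazine is added directly to the medium and luminescence is imaged.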

[2] = Cell Viability qHTS for small molecule stabilizers of the endoplasmic reticulum resident proteome (AID 1508629); details: cell viability counter-screen, 100 nM thapsigargin for final 4 h;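 further: human SH-SY5Y neuroblastoma cells carrying the GLuc-SERCaMP reporter; compound exposure about 46 h in total before the viability read; on the % scale 0 is the no-effect control and ±100 the full control effect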
[3] = target: Lysosomal acid glucosylceramidase (Homo sapiens) (UniProt P04062); assay: Glucocerebrosidase-p2 (AID 348; in the data active means potency below about 10 µM; further: potency means the concentration at half of the fitted maximal effect); details: purified GBA, blue fluorogenic substrate, 40 min
How it was run: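 Normal human glucocerebrosidase (0.2 nM) with blue fluorogenic substrate (80 uM final) in citrate/phosphate pH 5.9 with 10mM sodium taurocholate, 0.01% tween-20; 40 min RT, NaOH/glycine stop; fluorescence Ex 365/Em 440; AC50 from a titration from 0.6 nM upwards.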

[4] = AP1 Signaling Pathway (AID 357; active means well fitted curve in either direction with a large enough effect, not every such curve was filed as active; further: on the % scale 0 is the no-effect control and ±100 the full control effect); details: ME-180 AP-1-bla reporter, EGF-induced, beta-lactamase ratio, 5 h; at 7.69 µM (top of the series) unless noted
How it was run: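 In this screen, ME-180 cells in Opti-MEM with 0.5% dialyzed FBS received EC50 EGF and compound titrations for 5 h. AP-1 reporter beta-lactamase was detected via CCF4 ratio, giving AC50 for positive and negative modulators.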

[5] = NFAT Signaling Pathway (AID 444; active means well fitted curve in either direction with a large enough effect, not every such curve was filed as active;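 further: carbachol stimulus at about its EC50 of 1 µM final; on the % scale 0 is the no-effect control and ±100 the full control effect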); details: Jurkat NFAT-bla M1, carbachol, beta-lactamase ratio, 5 h; at 7.69 µM (top of the series) unless noted
How it was run: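 Read-out: CCF4 FRET ratio (460 nm/530 nm) after 1 h RT dye loading, used for %activity and AC50 from titration series. Cells: Jurkat NFAT-β-lactamase/M1 line, treated with compound plus 1 uM carbachol for 5 h, 37 °C.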

[6] = Stat Signaling Pathway (AID 446; active means well fitted curve in either direction with a large enough effect, not every such curve was filed as active;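 further: ME-180 cervical cancer cells given 40 pM IL-6 alongside compound; SIE-controlled beta-lactamase reporter measured as 460/530 nm FRET emission ratio; on the % scale 0 is the no-effect control and ±100 the full control effect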); details: ME-180 (cervical carcinoma) SIE beta-lactamase reporter, IL-6 stimulated, 5 h; at 7.69 µM (top of the series) unless noted
How it was run: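 Emission at 460 and 530 nm (excitation 405 nm) reports SIE-controlled beta-lactamase in ME-180 cells. Cells received compound with 40 pM IL-6 for 5 hrs at 37 C; data scaled between 300 pM IL-6 and 125 nM JAK-inhibitor controls.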

[7] = target: Glucocorticoid receptor (Homo sapiens) (UniProt P04150); assay: GR-EFC Redistribution (AID 451; calls by dose curve; further: potency means the concentration at half of the fitted maximal effect); details: CHO-K1 GR-EFC translocation, beta-gal luminescence, 2 h
How it was run: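 Translocation of GR-ED fusion to nuclear EA restores b-gal, read by luminescence after 1 h room-temperature detection. Engineered CHO-K1 biosensor cells, 1,000/well, exposed 2 h at 37 C to titrations up to 46 uM final.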

[8] = target: Mitogen-activated protein kinase 10 (Mus musculus) (UniProt Q61831); assay: JNK3 AlphaScreen Assay (AID 530; active means well fitted curve in either direction with a large enough effect, not every such curve was filed as active)
How it was run: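 Kinase buffer: 20 mM Tris-HCl pH 7.6, 10 mM MgCl2, 1 mM DTT, 0.1 mM Na3VO4, 0.01% Tween-20; ATP 10 uM. Substrate biotin-GST-cJun(1-79), enzyme from activated HepG2 lysates. Detection by Ser73 phospho-antibody AlphaScreen.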

[9] = target: 3',5'-cyclic-AMP phosphodiesterase 4B (Homo sapiens) (UniProt Q07343); assay: qHTS Assay for Inhibitors of PDE-IV (AID 607; active means well fitted activation curve with a large enough effect in the main read-out, with a control signal flat, not every such curve was filed as active; further: % of control where 0% means no effect)
How it was run: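 The readout is membrane depolarisation from a cAMP-sensing CNG channel, detected with a potential dye at ex 535/em 590. Cells were HEK293-derived (endogenous PDE-IV) at 1000 cells/well, titrated up to 22.9 uM final.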

[10] = qHTS Assay for Lipid Storage Modulators (AID 1519; calls by dose curve); details: Drosophila S3 cells, BODIPY lipid droplet/cell ratio, laser cytometry, cells loaded with oleic acid; for activity change, negative = inhibition: at 57.5 µM (top of the series)
How it was run: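 Cells seeded at 5,000 per well were treated with compounds over a concentration series and loaded with oleic acid (400 uM, as added). Lipid droplet fluorescence (488 nm excitation, 500-530 nm channel) was read by laser-scanning cytometry and normalized to 20 uM Triacsin C.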

[11] = target: Glucocorticoid receptor (Homo sapiens) (UniProt P04150); assay: GR-GFP Redistribution (AID 450;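 active means compounds whose dose series gives a full or clear partial fitted curve of increased nuclear translocation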; further: potency means the concentration at half of the fitted maximal effect); details: U2OS GR-GFP nuclear translocation, laser cytometry, 2 h
[12] = target: Cytochrome P450 1A2 (Homo sapiens) (UniProt P05177); assay: p450-cyp1a2 (AID 410; calls by dose curve; further: potency means the concentration at half of the fitted maximal effect;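 on activity change, negative = inhibition: -100% = full effect of reference inhibitor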)
How it was run: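 Read-out is luminescence from luciferin produced by CYP1A2 demethylation of Luciferin-ME (100uM, at Km). Detection reagent stopped the 60 min NADPH-dependent reaction; signals were normalized to 57 uM furafylline.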

[13] = target: Cytochrome P450 3A4 (Homo sapiens) (UniProt P08684); assay: qHTS Assay for Inhibitors and Substrates of Cytochrome P450 3A4 (AID 884); further: potency means the concentration at half of the fitted maximal effect; nearly all actives have a fitted effect of over 50% in size
How it was run: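 Luminescent readout of luciferin produced by CYP3A4 (20 nM) dealkylation of Luciferin-PPXE, 25 uM (its KM). NADPH-driven reaction ran 60 min at RT after 10 min compound preincubation; data scaled to 57 uM ketoconazole as 100% inhibition.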

[14] = target: Cytochrome P450 3A4 (Homo sapiens) (UniProt P08684); assay: qHTS Assay for Activators of Cytochrome P450 3A4 (AID 885); further: nearly all actives have a fitted effect of over 65% in size
How it was run: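 Activators are scored by enhanced luminescence from CYP3A4 conversion of luciferin-PPXE (25uM, equal to KM) to luciferin, after 60 min at RT with an NADPH-regenerating system.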

[15] = Counterscreen qHTS for small molecule stabilizers of the endoplasmic reticulum resident proteome: GLuc-NoTag assay (AID 1508627);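 further: SH-SY5Y cells given compound then 100 nM thapsigargin to empty ER calcium; 0% = thapsigargin alone and -100% = DMSO vehicle control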
How it was run: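 Counterscreen line: SH-SY5Y-GLuc-NoTag cells, treated with compound 19 hr before a 4 hr, 100 nM thapsigargin calcium depletion. Secreted Gaussia luciferase in the medium was measured by luminescence after coelenterazine was added (0.07x final), with cells unlysed.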

[16] = target: Dual specificity protein kinase CLK4 (Homo sapiens) (UniProt Q9HAZ1); assay: qHTS Assay for Inhibitors of CDC-like Kinase 4 (Kinase-Glo Assay) (AID 1770); further: on the % scale 0 is the no-effect control and ±100 the full control effect; nearly all actives have a fitted effect of over 65% in size
How it was run: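 Inhibition was judged from remaining ATP, measured by Ultra-Glo luciferase bioluminescence after Clk4 (25 nM) had acted on RS peptide at 1 uM ATP for 4.5 hours, room temperature.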

[17] = target: Dual specificity protein kinase CLK4 (Homo sapiens) (UniProt Q9HAZ1); assay: qHTS Assay for Inhibitors of CDC-like Kinase 4 (ADP-Glo Assay) (AID 1771); further: on the % scale 0 is the no-effect control and ±100 the full control effect; nearly all actives have a fitted effect of over 70% in size
How it was run: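 In this ADP-Glo format, 1 uM ATP and 100 uM RS peptide served as substrates for 25 nM Clk4 in Mg2+/EGTA/DTT/Triton buffer; reactions ran 1 hr at room temperature before luminescent ADP quantification.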

[18] = target: Dual specificity protein kinase CLK4 (Homo sapiens) (UniProt Q9HAZ1); assay: qHTS Assay for Inhibitors of CDC-like Kinase 4 (ADP-FP Assay) (AID 1795);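 further: recombinant human CLK4 phosphorylating RS repeat peptide at 1 µM ATP; on the % scale 0 is the no-effect control and ±100 the full control effect; nearly all actives have a fitted effect of over 60% in size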
How it was run: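 Inhibition of ADP formation by 6.25 nM Clk4 is measured using 1 uM ATP and 100 uM RS repeat peptide over one hour. Produced ADP displaces a fluorescent tracer from antibody, lowering polarization.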

[19] = target: Ubiquitin carboxyl-terminal hydrolase 1 (Homo sapiens) (UniProt O94782); assay: Inhibitors of USP1/UAF1: Pilot qHTS (AID 504865);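 further: rhodamine fluorescence freed from ubiquitin-rhodamine substrate followed over time; top concentration of the series differs between compounds; on the % scale 0 is the no-effect control and ±100 the full control effect; nearly all actives have a fitted effect of over 35% in size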
How it was run: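 Kinetic fluorescence assay: 1nM USP1/UAF1, 15 min compound preincubation, then 150nM Ub-Rho; 480/540 nm.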

[20] = measured here: cell count channel max response
[21] = measured here: lipid channel max response

Sequence of Cytochrome P450 3A4 (Homo sapiens) (P08684 whole entry, looked up): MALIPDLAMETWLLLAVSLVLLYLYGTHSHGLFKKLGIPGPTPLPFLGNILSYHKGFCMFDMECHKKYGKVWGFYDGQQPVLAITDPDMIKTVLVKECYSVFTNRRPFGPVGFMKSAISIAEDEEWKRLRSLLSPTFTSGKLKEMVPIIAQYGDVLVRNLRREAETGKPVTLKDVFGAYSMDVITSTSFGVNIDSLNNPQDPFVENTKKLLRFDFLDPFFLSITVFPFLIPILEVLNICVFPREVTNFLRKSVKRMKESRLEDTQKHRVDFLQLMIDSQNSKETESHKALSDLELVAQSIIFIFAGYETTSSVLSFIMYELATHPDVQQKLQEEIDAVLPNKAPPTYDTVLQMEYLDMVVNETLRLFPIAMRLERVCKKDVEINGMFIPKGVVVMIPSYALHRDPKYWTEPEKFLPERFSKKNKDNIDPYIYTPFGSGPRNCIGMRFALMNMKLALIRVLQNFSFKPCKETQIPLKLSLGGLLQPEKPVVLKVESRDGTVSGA
Sequence of Glucocorticoid receptor (Homo sapiens) (P04150 whole entry, looked up, the tested form may be a part): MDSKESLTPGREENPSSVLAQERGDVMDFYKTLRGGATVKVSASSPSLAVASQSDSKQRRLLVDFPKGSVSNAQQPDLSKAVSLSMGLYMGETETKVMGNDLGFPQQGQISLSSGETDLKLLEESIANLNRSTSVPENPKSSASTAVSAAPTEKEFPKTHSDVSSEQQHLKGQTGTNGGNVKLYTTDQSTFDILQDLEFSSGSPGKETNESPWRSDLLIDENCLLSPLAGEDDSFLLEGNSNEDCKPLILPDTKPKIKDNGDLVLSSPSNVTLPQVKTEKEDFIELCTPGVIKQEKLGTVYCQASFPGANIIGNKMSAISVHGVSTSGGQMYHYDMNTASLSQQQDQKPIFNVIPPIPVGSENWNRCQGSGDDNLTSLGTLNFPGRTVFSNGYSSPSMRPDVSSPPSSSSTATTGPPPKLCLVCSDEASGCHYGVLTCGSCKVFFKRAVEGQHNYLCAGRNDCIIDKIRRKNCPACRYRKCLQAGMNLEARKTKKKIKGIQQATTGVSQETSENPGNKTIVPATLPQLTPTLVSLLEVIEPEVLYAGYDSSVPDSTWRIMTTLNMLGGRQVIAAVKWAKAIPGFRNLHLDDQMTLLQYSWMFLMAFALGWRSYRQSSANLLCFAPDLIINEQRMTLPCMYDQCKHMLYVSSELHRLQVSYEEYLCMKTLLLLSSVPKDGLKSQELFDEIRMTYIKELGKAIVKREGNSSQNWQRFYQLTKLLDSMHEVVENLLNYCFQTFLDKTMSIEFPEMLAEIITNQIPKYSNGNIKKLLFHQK
Sequence of Cytochrome P450 1A2 (Homo sapiens) (P05177 whole entry, looked up): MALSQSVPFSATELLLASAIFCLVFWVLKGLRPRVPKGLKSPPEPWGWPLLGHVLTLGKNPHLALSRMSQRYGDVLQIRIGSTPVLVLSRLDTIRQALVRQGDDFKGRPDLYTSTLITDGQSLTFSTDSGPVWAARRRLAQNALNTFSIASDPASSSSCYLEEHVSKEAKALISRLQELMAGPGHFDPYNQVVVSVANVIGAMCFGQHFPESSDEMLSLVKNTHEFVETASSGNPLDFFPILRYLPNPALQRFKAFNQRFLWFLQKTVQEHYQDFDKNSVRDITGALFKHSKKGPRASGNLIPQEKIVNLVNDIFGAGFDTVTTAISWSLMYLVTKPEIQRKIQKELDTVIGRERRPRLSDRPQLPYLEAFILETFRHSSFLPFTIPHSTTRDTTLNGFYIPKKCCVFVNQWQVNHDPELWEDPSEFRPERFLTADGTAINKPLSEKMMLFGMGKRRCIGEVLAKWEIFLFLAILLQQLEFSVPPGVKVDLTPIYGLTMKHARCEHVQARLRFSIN
Sequence of Dual specificity protein kinase CLK4 (Homo sapiens) (Q9HAZ1 whole entry, looked up): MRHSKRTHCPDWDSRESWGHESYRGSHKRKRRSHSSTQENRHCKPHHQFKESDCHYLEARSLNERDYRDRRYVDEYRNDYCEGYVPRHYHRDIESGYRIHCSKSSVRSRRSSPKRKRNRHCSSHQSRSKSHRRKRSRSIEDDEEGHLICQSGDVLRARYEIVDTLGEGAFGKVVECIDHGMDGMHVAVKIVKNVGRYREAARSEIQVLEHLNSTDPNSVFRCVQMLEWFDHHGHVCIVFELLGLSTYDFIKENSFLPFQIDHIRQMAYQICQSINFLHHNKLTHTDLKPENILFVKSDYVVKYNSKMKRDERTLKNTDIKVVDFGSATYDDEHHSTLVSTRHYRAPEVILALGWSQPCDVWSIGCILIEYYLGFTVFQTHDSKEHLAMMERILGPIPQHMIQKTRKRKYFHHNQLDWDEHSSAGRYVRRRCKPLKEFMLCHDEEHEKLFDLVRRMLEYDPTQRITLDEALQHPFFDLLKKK
Sequence of Lysosomal acid glucosylceramidase (Homo sapiens) (P04062 whole entry, looked up): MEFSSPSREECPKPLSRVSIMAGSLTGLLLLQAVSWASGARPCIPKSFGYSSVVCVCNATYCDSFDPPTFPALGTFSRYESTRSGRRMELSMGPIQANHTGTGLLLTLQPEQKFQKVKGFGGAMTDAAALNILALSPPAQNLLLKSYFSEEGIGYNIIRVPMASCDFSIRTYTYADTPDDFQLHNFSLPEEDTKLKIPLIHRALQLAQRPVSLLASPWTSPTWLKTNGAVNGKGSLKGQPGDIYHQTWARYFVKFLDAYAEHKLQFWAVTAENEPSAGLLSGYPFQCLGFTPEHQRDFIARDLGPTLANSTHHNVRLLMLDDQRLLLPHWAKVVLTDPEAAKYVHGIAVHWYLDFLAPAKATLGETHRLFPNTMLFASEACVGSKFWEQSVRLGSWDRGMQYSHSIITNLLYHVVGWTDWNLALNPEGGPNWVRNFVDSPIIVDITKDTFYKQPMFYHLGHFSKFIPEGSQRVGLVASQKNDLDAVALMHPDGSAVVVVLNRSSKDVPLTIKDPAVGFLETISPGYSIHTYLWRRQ
Sequence of 3',5'-cyclic-AMP phosphodiesterase 4B (Homo sapiens) (Q07343 whole entry, looked up): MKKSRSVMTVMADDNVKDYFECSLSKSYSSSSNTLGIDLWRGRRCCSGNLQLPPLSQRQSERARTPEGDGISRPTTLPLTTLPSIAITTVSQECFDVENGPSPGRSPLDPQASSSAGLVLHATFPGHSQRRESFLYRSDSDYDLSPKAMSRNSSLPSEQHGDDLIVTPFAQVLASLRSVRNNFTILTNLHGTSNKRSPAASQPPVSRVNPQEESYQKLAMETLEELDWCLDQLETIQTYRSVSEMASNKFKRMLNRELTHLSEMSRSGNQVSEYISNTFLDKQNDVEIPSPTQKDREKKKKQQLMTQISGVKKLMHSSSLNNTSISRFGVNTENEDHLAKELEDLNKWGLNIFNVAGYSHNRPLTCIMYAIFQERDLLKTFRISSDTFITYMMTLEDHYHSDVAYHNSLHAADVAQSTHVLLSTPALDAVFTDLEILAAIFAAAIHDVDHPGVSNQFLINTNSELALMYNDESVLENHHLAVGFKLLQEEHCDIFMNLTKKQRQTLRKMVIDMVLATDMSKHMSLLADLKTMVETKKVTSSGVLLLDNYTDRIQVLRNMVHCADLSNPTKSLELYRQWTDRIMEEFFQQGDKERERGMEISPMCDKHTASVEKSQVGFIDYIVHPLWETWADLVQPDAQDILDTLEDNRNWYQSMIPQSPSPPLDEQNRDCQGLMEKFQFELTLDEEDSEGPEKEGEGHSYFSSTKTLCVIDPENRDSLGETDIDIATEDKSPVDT
Sequence of Ubiquitin carboxyl-terminal hydrolase 1 (Homo sapiens) (O94782 whole entry, looked up): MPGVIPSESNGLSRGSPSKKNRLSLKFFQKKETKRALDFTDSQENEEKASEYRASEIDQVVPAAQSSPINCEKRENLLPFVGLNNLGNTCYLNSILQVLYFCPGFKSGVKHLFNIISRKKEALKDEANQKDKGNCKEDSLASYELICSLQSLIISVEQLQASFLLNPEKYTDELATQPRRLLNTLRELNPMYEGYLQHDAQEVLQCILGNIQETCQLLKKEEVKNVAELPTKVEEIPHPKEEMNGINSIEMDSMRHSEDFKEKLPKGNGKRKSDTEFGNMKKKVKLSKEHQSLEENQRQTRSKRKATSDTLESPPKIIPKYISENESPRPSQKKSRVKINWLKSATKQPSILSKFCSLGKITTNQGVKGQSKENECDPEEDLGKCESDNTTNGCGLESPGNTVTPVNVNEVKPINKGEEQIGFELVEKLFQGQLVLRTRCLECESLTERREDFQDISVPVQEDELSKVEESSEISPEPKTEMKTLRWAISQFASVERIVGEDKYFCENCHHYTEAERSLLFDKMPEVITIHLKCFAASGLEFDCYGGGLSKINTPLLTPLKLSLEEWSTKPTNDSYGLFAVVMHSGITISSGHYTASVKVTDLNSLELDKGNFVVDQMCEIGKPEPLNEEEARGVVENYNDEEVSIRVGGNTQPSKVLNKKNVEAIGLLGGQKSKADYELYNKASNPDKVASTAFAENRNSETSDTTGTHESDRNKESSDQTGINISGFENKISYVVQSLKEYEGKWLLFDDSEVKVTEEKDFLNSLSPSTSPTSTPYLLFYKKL

O=C(CCCN1C(=O)c2cccc3cccc(c23)C1=O)N1CCN(Cc2ccc3c(c2)OCO3)CC1
inactive: max response [2] -13.9%
active: Potency [1] 27.3 µM

O=C(Nc1cccc(F)c1)N1CCC2(CC1)CCN(S(=O)(=O)c1ccccc1)CC2
0.271%: max response [10, 20]
inactive: Potency [3] > 11.4 µM | activity change, negative = inhibition [4] -14.1% | activity change, negative = inhibition [5] 11.4% | activity, negative = inhibition [6] -8.13% | Potency [7] > 46 µM | outcome [8] | Potency [9] | activity change, negative = inhibition [10] -0.528% | Potency [1] | max response [2] 3.59%
1.82%: max response [10, 21]

CN(C)c1ncc2nc(CCc3ccccc3)c(=O)n(C[C@H]3CCCO3)c2n1
active: Potency [1] 39.8 µM
inactive: Potency [3] > 11.4 µM | activity change, negative = inhibition [4] -3.01% | activity change, negative = inhibition [5] -1.26% | activity, negative = inhibition [6] 1.42% | Potency [11] > 9.22 µM | Potency [7] > 46 µM | outcome [8] | max response [2] 23.4%

Cc1ccc(C(=O)N/C(=C\c2cccs2)c2nc3ccccc3[nH]2)cc1
inactive: Potency [1] | max response [2] 8.84%

O=S(=O)(c1ccccc1)N1CCC[C@@]2(CCN(c3ccncc3)C2)C1
active: Potency [13] 3.98 µM
inactive: Potency [3] > 11.4 µM | activity change, negative = inhibition [4] -6.47% | Potency [12] | activity, negative = inhibition [6] 0.894% | Potency [7] > 46 µM | outcome [8] | Potency [9] | Potency [14] | Potency [15]

OC[C@H]1NC[C@@H](O)[C@@H](O)[C@@H]1O
inactive: Potency [1] | max response [2] 8.42%

COCCn1c(=O)c(-c2cc(F)cc(F)c2)nc2cnc(N3CCNCC3)nc21
inactive: Potency [3] > 11.4 µM | Potency [11] > 9.22 µM | Potency [7] > 46 µM | outcome [8] | Potency [9] | Potency [14] | Potency [15]
active: Potency [12] 6.31 µM

O=c1c(CCc2ccccc2)nc2cnc(N3CCNCC3)nc2n1C1CC1
18.1%: max response [10, 21]
inactive: Potency [3] > 11.4 µM | activity change, negative = inhibition [4] -9.21% | activity change, negative = inhibition [5] -7.73% | activity, negative = inhibition [6] -12.8% | Potency [11] > 9.22 µM | Potency [7] > 46 µM | outcome [8] | Potency [14] | activity change, negative = inhibition [10] 2.72% | Potency [16] | Potency [17] | Potency [18] | Potency [19] | Potency [15]
16.7%: max response [10, 20]

Cc1nc2cnc(N3CCN(C)CC3)nc2n(Cc2cccs2)c1=O
inactive: Potency [3] > 11.4 µM | activity change, negative = inhibition [4] 6.23% | activity change, negative = inhibition [5] -2.27% | activity, negative = inhibition [6] -2.61% | Potency [11] > 9.22 µM | Potency [7] > 46 µM | outcome [8] | Potency [9] | Potency [14] | activity change, negative = inhibition [10] 5.56% | max response [2] -5.25%
active: Potency [12] 12.6 µM | Potency [1] 39.8 µM
14%: max response [10, 20]
22.2%: max response [10, 21]

CC[C@H](C)[C@H](NC(=O)[C@H](CC(=O)O)NC(=O)[C@H](CC(N)=O)NC(=O)[C@@H](NC(=O)[C@H](CCCNC(=N)N)NC(=O)[C@@H](NC(=O)[C@@H](NC(=O)[C@@H](NC(=O)[C@@H](NC(=O)[C@H](CCCCN)NC(=O)[C@@H](NC(=O)[C@H](CC(C)C)NC(=O)[C@@H](NC(=O)[C@H](CCCCN)NC(=O)[C@@H](NC(=O)[C@H](CC(=O)O)NC(=O)[C@H](CC(=O)O)NC(=O)[C@H](CCC(N)=O)NC(=O)[C@@H](NC(=O)[C@H](CCCCN)NC(=O)[C@H](CCC(N)=O)NC(=O)[C@@H](NC(=O)[C@@H]1CCCN1C(=O)[C@@H](N)C(C)C)[C@@H](C)CC)C(C)C)[C@@H](C)O)[C@@H](C)O)[C@@H](C)CC)[C@@H](C)O)[C@@H](C)CC)C(C)C)[C@@H](C)O)[C@@H](C)CC)C(=O)N[C@@H](CO)C(=O)N[C@@H](Cc1cnc[nH]1)C(=O)N[C@H](C(=O)N[C@@H](CCC(N)=O)C(=O)N[C@@H](CO)C(=O)N[C@H](C(=O)N[C@@H](CO)C(=O)N[C@@H](CO)C(=O)N[C@@H](CCCCN)C(=O)N[C@@H](CCC(N)=O)C(=O)N[C@@H](CCCCN)C(=O)O)C(C)C)[C@@H](C)O (H-VPIQKVQDDTKTLIKTIVTRINDISHTQSVSSKQK-OH)
inactive: activity change, negative = decrease [1] -1.59% [at 9.4 µM] | max response [2] 4.6%
